We go through 87 compounds from PubChem BioAssay AID652176 (Sanford-Burnham Center for Chemical Genomics, 2013).

About 25 (1%) of roughly 2,400 compounds were called active. A selection follows. Unmarked numbers belong to inactive results.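 Rule for the calls: active = replicate-average signal at least 3 plate SD below neutral wells, shown as high inhibition, flagging enzyme-inhibiting false positives; inactive = the rest.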

This assay deals with Beta-galactosidase (Escherichia coli), counter-screen for EBI2 antagonists. The experiment in a line: inhibitors of purified bacterial beta-gal – biochemical, luminescence, single concentration, counter-screen for EBI2 antagonist project, confirmation (AID 652176).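 Note: 0% = DMSO wells with enzyme and 100% = wells lacking enzyme; higher means stronger loss of beta-gal luminescence.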 The settings on record: luminescent Galacton Star, 15 min, at 5 µM, stronger effect = higher value. (The purpose of a counterscreen is to sort out artefacts and off-target activity.)
For the compound `Cc1ccc(S(=O)(=O)N2CCN(C(=O)CSc3cc(C)ccc3C)CC2)c(C)c1`, the inhibition was 2.31%.
Under `CCN(CC(=O)NCc1cccs1)C(=O)/C=C/c1ccc(C)cc1` stands 1.05%.
Under `O=C(c1cc(=O)c2ccccc2o1)N1CCN(c2ccccc2)CC1` stands 2.55%; under `O=C(c1cc2ccccc2o1)N1CCN(S(=O)(=O)c2ccc(Cl)s2)CC1`, 3.41%; under `Cc1ccc(S(=O)(=O)NCCNC(C)c2ccc(Br)cc2)cc1` (configuration not stated), 4.8%.
Under `CCOc1ccc(CN(Cc2ccco2)S(=O)(=O)c2ccc(-n3cnnn3)c(OC)c2)cc1` stands 4.57%; under `Cc1cccc(C)c1-n1nnnc1C(CCc1ccccc1)N1CCN(C/C=C/c2ccccc2)CC1` (configuration not stated), -14.6%.
Regarding `O=C(COc1ccc(Cl)cc1)N1CCN(S(=O)(=O)c2ccc(Cl)cc2)CC1`, the inhibition was 6%.
To `Fc1ccc(N2CCN(Cc3cnc(Oc4ccc(Br)cc4)s3)CC2)cc1` belongs 3.88%; to `COc1ccc(OCC(=O)N2CCN(C(=O)c3cccs3)CC2)cc1`, 8.51%; to `Cc1cccc(-n2c(O)c(C=Nc3ccccc3N)c(=O)[nH]c2=O)c1`, 1.72%.
Under `COc1ccc(C(C(=O)NC2CCCCC2)N(C(=O)c2snc(C(N)=O)c2N)c2ccccc2OC)cc1` (configuration not stated) stands 1.73%.
Under `O=C(c1cc2ccccc2s1)N1CCN(c2ccccn2)CC1` stands -19.7%; under `Cc1ccc(S(=O)(=O)N2CCN(CC(=O)N/N=C/c3ccc(Br)s3)CC2)cc1`, 3.3%.
`O=C(NCc1ccc(Cl)cc1)c1cc(=O)nc2sc(-c3ccccc3)nn12`: the inhibition was 2.99%.
Under `Cc1ccc(OCCNC(=O)CCNS(=O)(=O)c2ccc(Br)cc2)cc1` stands -13%; under `O=C(COc1ccc(Cl)cc1)N1CCN(c2cccc(C(F)(F)F)c2)CC1`, 4.01%.
Take `CC(=O)/C(=N\Nc1ccc(Cl)cc1Cl)Sc1cccc2cccnc12`: the inhibition was -5.07%.
To `Cc1cc(C)cc(Oc2nc3c(C)cccn3c(=O)c2/C=C(\C#N)C(=O)NC2CCS(=O)(=O)C2)c1` (configuration not stated) belongs -6.32%.
Under `COc1ccc(-n2c(Cc3cccn3C)nnc2SCC(=O)Nc2cc(C)cc(C)c2)cc1` stands 5.9%; under `CC1(Cc2ccccc2C#N)C(=O)Nc2ccc(-c3ccc4[nH]ccc4c3)cc21` (configuration not stated), -12.8%; under `Cc1ccc(OCC(=O)N2CCN(C(=O)c3cccnc3)CC2)cc1`, -9.4%.
Under `O=C(Nc1ncc2c(n1)CC(c1ccco1)CC2=O)c1ccc(Cl)cc1` (configuration not stated) stands 8.95%; under `CCOC(=O)N1CCN(C(=O)COc2ccc(Br)cc2)CC1`, 2.79%; under `Cc1ccc(OCC(=O)N2CCN(S(=O)(=O)c3ccc(Cl)s3)CC2)cc1C`, 0.1%.
`N#CC(=C1CCCC1)c1nc(-c2ccc(Cl)cc2)cs1`: the inhibition is -15.6%.
`Cc1nc(-c2ccccc2)sc1C(=O)/C=C/c1ccccc1`: the inhibition is 12%.
To `COc1ccc(C(c2nnnn2C2CCCC2)N2CCN(C/C=C/c3ccccc3)CC2)cc1` (configuration not stated) belongs -12.2%; to `O=C(c1cc2cc(F)ccc2[nH]1)N1CCN(c2ccc(F)cc2)CC1`, 1.06%; to `CCCCN=C1C([N+](=O)[O-])=CC=C2C1=NC1(CCCCC1)N2O`, -14.2%.
To `O=C(CSc1ccccc1)Nc1cc(Cl)ccc1Oc1ccccc1` belongs -9.14%.
Under `Cc1cc(OCC(=O)N2CCN(c3ncccn3)CC2)ccc1Cl` stands 2.13%; under `O=C(Nc1ccc(S(=O)(=O)N2CCCCC2)cc1)C1CC(=O)N(c2ccc(F)cc2)C1` (configuration not stated), 10.2%.
On to `CCC1Nc2ncnc(N3CCN(c4ccccc4)CC3)c2N(Cc2ccc(Cl)cc2)C1=O` (configuration not stated), for which the inhibition was 69% (active).
To `CCOc1ccc(C(C)=O)cc1COC(=O)c1cnc(Cl)c(Cl)c1` belongs -6.96%; to `CC(C)Cn1c(N2CCN(C(=O)/C=C/c3ccccc3)CC2)nc2ccccc21`, -6.12%; to `COc1ccccc1N1CCN(C(=O)c2cc(-c3ccc(Br)cc3)on2)CC1`, 9.03%.
Under `COc1cccc(NC(=O)Cn2c3ccc(F)cc3c3nc4n(c(=O)c32)CCS4)c1` stands 1.47%; under `CCCC1CCC(=NNC(=S)NCCc2ccccc2)CC1` (configuration not stated), -11.9%; under `FC(F)(F)Oc1ccccc1C(c1nnnn1C1CCCCC1)N1CCN(C/C=C/c2ccccc2)CC1` (configuration not stated), 3.49%.
As to `CN(Cc1ccc(F)cc1)C(=O)COc1ccc2ccccc2c1`, the inhibition is 3.08%.
Take `CC(C)Cc1ccc(-c2cc3nc(NCc4cccc(Cl)c4)ccn3n2)cc1`: the inhibition was -21.1%.
To `COc1ccccc1CCNC(=O)C1CCN(C(=O)/C=C/c2ccccc2)CC1` belongs 6.37%; to `COc1cccc(NC(=O)Cn2c3ccccc3c3nc4n(c(=O)c32)CCS4)c1`, -5.55%; to `Cc1cccc(NC(=O)CN2CCN(C(=O)C3CCN(C(=O)/C=C/c4ccccc4)CC3)CC2)c1C`, -13.5%.
Under `Cc1cccc(OCC(O)CN2CCN(S(=O)(=O)c3ccc(C)cc3C)CC2)c1` (configuration not stated) stands -7.67%.
Under `COc1ccc(-c2nc(N)ncc2-c2ccc(Cl)cc2)c(O)c1` stands 5.17%; under `COc1ccc(-c2cc(C3CCN(c4ncccc4[N+](=O)[O-])CC3)[nH]n2)cc1`, 12%.
In the case of `COc1ccc(OC)c(C(=O)c2coc3ccc(O)c(CN4CCOCC4)c23)c1`, the inhibition was 3.81%.
As to `CN1CCc2ccccc2C1Cc1ccccc1NC(=O)c1sc2ccccc2c1Cl` (configuration not stated), the inhibition is -9.49%.
To `O=C(CCc1ccccc1)NNC(=O)COc1ccc(Cl)cc1` belongs 4.21%; to `c1ccc(C(c2ccccc2)N2CCN(Cc3nnnn3C3CCCCC3)CC2)cc1`, 9.44%.
For the compound `CCC(c1nnc(SCC(=O)NNC(=O)c2ccccc2)n1Cc1ccccc1)N(C)C` (configuration not stated), the inhibition was -17.6%.
To `COc1ccc(/C=N/N=C/c2c[nH]c(=O)c(C#N)c2Nc2ccccc2)cc1` belongs -8.65%; to `COc1ccc(NC(=O)N2CCC(Cc3ccccc3)CC2)cc1`, -4.45%.
To `O=C(CC(c1ccccc1)c1ccccc1)NCC(O)c1ccc([N+](=O)[O-])cc1` (configuration not stated) belongs -11%; to `Cc1cccc(N=C2NC(=O)/C(=C/c3cn(C)c4ccccc34)S2)c1`, 8.09%.
Under `CCCCC(=O)N(C)c1c(CC)nc2c(OCc3ccc(Cl)cc3Cl)cccn12` stands -8.17%; under `CC1CCc2sc3nc(N4CCN(CCO)CC4)n4ncnc4c3c2C1` (configuration not stated), -1.4%.
On to `O=C(COc1ccc2c(c1)CCC2)N1CCN(c2ccc(F)cc2)CC1`, for which the inhibition was -10.9%.
To `Cc1ccc(-n2ncc3c(=O)n(-c4ccc(C)c(C)c4)c(-c4ccco4)nc32)cc1` belongs -11.1%.
On to `O=c1[nH]c(CN2CCN(S(=O)(=O)c3ccc4c(c3)OCCO4)CC2)nc2sc3c(c12)CCCC3`, for which the inhibition was 5.78%.
For the compound `COc1ccc(CNC(=O)CN(c2ccc(OC)c(Cl)c2)S(=O)(=O)c2ccc(C)cc2)cc1`, the inhibition is -10.2%.
On to `CCN1CCN(C(=O)CSc2ccc(C)cc2)CC1`, for which the inhibition was -12.6%.
To `CCOc1ccc(CCN2C(=S)N([C@@H](CC(C)C)CN3CCC[C@@H]3CN3C(=S)NC[C@@H]3Cc3ccc(O)cc3)C[C@@H]2Cc2ccc(O)cc2)cc1` belongs -18.9%; to `Cc1cccc(N2CCN(C(=O)c3cc4c(=O)[nH]c5ccccc5c4n3C)CC2)c1C`, 5.01%; to `COc1ccc(/C=C/C(=O)c2ccc(OC)cc2O)cc1`, -7.89%.
To `Cc1ccc2oc(=O)c3cnn(CC(=O)N(Cc4ccco4)C4CCCCC4)c3c2c1` belongs -17.5%; to `CC(C)N(Cc1ccccc1)C(=S)Nc1ccc(OC(F)F)cc1`, 7.71%; to `CC(=O)c1nn(-c2ccc(C)cc2)cc1C(=O)c1cccc(Br)c1`, -0.17%.
Under `Cc1ccc(N2CC(C(=O)Nc3ccc(S(=O)(=O)N4CCCC4)cc3)CC2=O)cc1C` (configuration not stated) stands 2.23%; under `O=C(NCCCc1ccccc1)C1CCC(=O)N(CCc2ccc(Cl)cc2)C1` (configuration not stated), 1.78%; under `COc1ccc(C(=O)/C=C/c2ccc(OC3CSC3)cc2)cc1`, 4.77%.
`COc1ccc(-c2cc(NC=O)c3ncc(-c4cccc(C(=O)N(C)C)c4)n3c2)c(OC)c1`: the inhibition is -10.8%.
`CCOC(=O)N1CCN(C(=O)COc2ccc(Cl)cc2C)CC1`: the inhibition is 11%.
With `Cc1ccc(O/C=C2\OC(=O)c3ccccc32)cc1`, the inhibition is -6.52%.
Regarding `COc1cc(/C=C(\C#N)C(=O)Nc2ccc3ccccc3c2)c([N+](=O)[O-])cc1OC`, the inhibition was -8.92%.
To `COc1ccc(OCC(=O)N2CCN(C(=O)COc3ccccc3)CC2)cc1` belongs -7.53%; to `COc1cccc(-c2cc(C(=O)N3CCN(c4ccccc4OC)CC3)no2)c1`, 5.78%; to `O=C(c1ccc(-n2cnnn2)cc1)N1CCN(C(c2ccccc2)c2ccccc2)CC1`, 5.89%.
For `Cc1ccc(SCC(=O)N2CCN(c3ccc(F)cc3)CC2)cc1`, the inhibition was 1.65%.
Under `Cc1nc2ccc(C(=O)N3CCN(c4ccccc4)CC3)cc2s1` stands -10.1%.
Under `O=C(C(c1ccccc1)c1ccccc1)N1CCN(CC(O)COc2ccccc2)CC1` (configuration not stated) stands -10%; under `O=C(COc1ccc2ccccc2c1)N1CCN(C(=O)c2cccs2)CC1`, 6.4%.
Under `O=C(/C=C/c1cccc(C(F)(F)F)c1)N1CCN(c2ccccn2)CC1` stands -8.93%.
Take `COc1ccccc1N1CCN(C(=O)c2cc(=O)c3cc(C)ccc3o2)CC1`: the inhibition was 2.71%.
With `Cc1ccc(-c2nn(-c3ccccc3)cc2/C=C/C(=O)Nc2cccc(S(N)(=O)=O)c2)cc1`, the inhibition is 7.52%.

The term inhibition denotes the drop in the measured response relative to a control, in per cent.
